Only some compounds are listed: those with a hit (about 22% of all), similar ones and a draw of the others.
Pf growth 96h: P. falciparum growth inhibition at 96 hour, primary screen for plastid delayed-death inhibitors; P. falciparum luciferase reporter growth, 96 h; Potency, µM (top dose mostly 28.7 µM), for inactives: top-dose activity change, negative = inhibition, usual class: inhibitors; hit rate 6.9% among 320,000; AID 504834; note: potency is the fitted concentration of half-maximal effect; % is set by controls: 0 for no effect and ±100 for the full control effect
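96 h incubation, 37 C, 5% CO2, of luciferase-reporter P. falciparum-infected RBCs (2% hematocrit, 0.05% parasitemia final) with test compounds; endpoint luminescence.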
LmPK inh: LmPK (Leishmania mexicana) enzyme inhibition; purified LmPK, Kinase-Glo ATP luminescence, 1 h; hit rate 0.37% among 290,000; Potency, µM (series often up to 57.5 µM), inactives show at the top dose activity change, negative = inhibition, usual class: inhibitors; note: potency is the fitted concentration of half-maximal effect; % is set by controls: 0 for no effect and ±100 for the full control effect
Target sequence (Q27686 whole entry, looked up): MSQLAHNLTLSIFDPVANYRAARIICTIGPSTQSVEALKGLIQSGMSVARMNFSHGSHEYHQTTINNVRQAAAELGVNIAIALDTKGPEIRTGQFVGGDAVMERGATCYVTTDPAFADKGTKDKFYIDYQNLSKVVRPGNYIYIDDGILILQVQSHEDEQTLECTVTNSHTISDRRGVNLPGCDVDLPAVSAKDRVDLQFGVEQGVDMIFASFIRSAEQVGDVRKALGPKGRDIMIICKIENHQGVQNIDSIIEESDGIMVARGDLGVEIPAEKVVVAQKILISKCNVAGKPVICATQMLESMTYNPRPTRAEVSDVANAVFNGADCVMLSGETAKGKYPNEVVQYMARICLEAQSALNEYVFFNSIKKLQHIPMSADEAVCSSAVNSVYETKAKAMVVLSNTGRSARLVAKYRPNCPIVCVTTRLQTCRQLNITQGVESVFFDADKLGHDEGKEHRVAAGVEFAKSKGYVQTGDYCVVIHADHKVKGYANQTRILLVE
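Pyruvate kinase activity monitored as ATP production (luciferase luminescence). Conditions: 0.1 nM enzyme, 0.5 mM PEP, 0.1 mM ADP, 1 h, RT; normalized against uninhibited and no-enzyme wells.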
Cycloheximide cs: counter-screen for Shiga toxin inhibitors: cycloheximide protein synthesis inhibition; cell reporter, cycloheximide protein synthesis inhibition counterscreen; AID 2314; max response, %; hit rate 12% among 300,000; in the data active = max response mostly above about 13%, no sharp cut-off; inactive = mostly below about 14%; note: read at 38.3 µM for the half of the compounds with a filed dose; 0% is about no effect
Shiga inhibitor: blocks Shiga toxin action in Vero cells; Vero cells, Shiga toxin protein synthesis inhibition reporter; hit rate 9.2% among 290,000; inhibition, % at 38.7 µM; in the data active = inhibition mostly above about 28%, no sharp cut-off; inactive = mostly below about 43%; note: 0% is about no effect
Pf growth 48h: inhibits P. falciparum growth in the first generation, 48 h; P. falciparum luciferase growth in erythrocytes, 48 h; Potency, µM (top dose mostly 28.7 µM), for inactives: at the highest dose activity change, negative = inhibition, hits mostly inhibitors; hit rate 5.9% among 310,000; AID 504832; note: potency is the fitted concentration of half-maximal effect; % is set by controls: 0 for no effect and ±100 for the full control effect
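Read-out is firefly luciferase luminescence from an integrated reporter in P. falciparum, so falling signal marks reduced parasite growth. Infected erythrocytes were at 2% hematocrit and 0.1% parasitemia (final) in Albumax-supplemented RPMI 1640.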
Active calls of the source: *; i = inactive; ? = inconclusive; nt = no result shown; + = active, no number; [ ] = remark or other dose. Unless noted, calls come from the whole dose curve; as a rule, active = well fitted inhibition curve with a large enough effect; inconclusive = small, poorly fitted or top-dose-only effect, or another doubt; inactive = no such curve, though single readings can be large or run the other way.

SMILES	Pf growth 96h	LmPK inh	Cycloheximide cs	Shiga inhibitor	Pf growth 48h
COc1ccc(S(=O)(=O)N2CCCOC2CNC(=O)C(=O)NCc2ccccc2F)cc1C (configuration not stated)	?	-6.6%	-2.3	-4.0	-19.1%
CN(C)CCN(C(=O)c1ccc(S(=O)(=O)N(C)c2ccccc2)cc1)c1nc2cc3c(cc2s1)OCO3	37.1%	-5.5%	18.5*	27.6	29.8%
O=C1CN(C(=O)c2cc3ccccc3oc2=O)C(c2ccc(F)cc2)c2cc(Br)ccc2N1 (configuration not stated)	-3.8%	-0.7%	-2.3	-1.4	26.2%
CC(C)N1CCc2c(sc(NC(=O)c3ccco3)c2C(N)=O)C1	?	0.6%	20.7*	38.7	0.465µM*
Cc1ncc(CN2CCCC(C(=O)c3sccc3C)C2)s1 (configuration not stated)	11.7µM*	2.3%	7.5	-22.0	-15.7%
O=C(CSc1nnnn1-c1ccc(Cl)cc1)N1CCc2ccccc2C1	4.7%	1.6%	-2.4	10.4	10.0%
CC(C)(C)NCC(O)c1cc(O)cc(O)c1 (configuration not stated)	-0.6%	-3.7%	0.4	0.6	-5.4%
O=C(Nc1nc2c(s1)CCCC2)C1CCCN1C(=O)c1cccs1 (configuration not stated)	-17.9%	-4.1%	0.8	17.3	14.9%
CCN(CC)CCN(C)Cc1nc(C(c2ccccc2)c2ccccc2)no1	9.28µM*	-3.4%	3.3	13.1	?
COc1ccc(-c2oc3ccccc3c2C(=O)OCc2ccc(O)cc2)cc1	47.2%	-0.1%	24.3*	27.7*	142.7%
COc1ccc(C(C(=O)NC(C)(C)C)N(CCc2ccccc2)C(=O)CCC(=O)Nc2cc(C)on2)cc1 (configuration not stated)	1.8%	2.8%	22.2*	30.7*	11.7µM*
CCOc1ccc(N(CC(=O)Nc2ccc(OC)cc2OC)S(=O)(=O)c2c(C)[nH]c(=O)[nH]c2=O)cc1	33.1%	11.2%	-4.5	-4.0	?
CC1CCCN(CCC(=O)c2ccc(Br)cc2)C1 (configuration not stated)	0.0%	-9.3%	9.9	-7.8	-13.0%
CCOC(=O)c1c(C)n(CCN2CCN(C)CC2)c2ccc(OC)cc12	3.7µM*	-0.1%	-2.3	-16.6	?
CN(C)c1nc(OCCNC(=O)COc2ccc(Cl)cc2Cl)nc(N2CCCCC2)n1	2.62µM*	1.5%	-0.8	1.0	?
Cc1ccc(C(=O)O/N=C(\N)c2nonc2N)cc1	?	3.98µM*	46.9*	50.9*	83.6%
Cc1nc2ccccc2c(=O)n1-c1ccc(F)c(NS(=O)(=O)c2ccccc2F)c1	?	nt	nt	nt	-10.0%
Cc1ccc(NC2CCCN(C(=O)CSc3ccncc3)C2)cc1C (configuration not stated)	13.1µM*	0.0%	-2.0	-17.9	-25.5%
COc1cc(C2CC(=O)Nc3c2c(=O)nc2c(C)cccn32)cc(OC)c1OC (configuration not stated)	?	0.3%	5.0	-3.2	14.9%
Cc1ccc2nc(COc3ccc(Cl)cc3)cc(=O)n2c1	248.1%	-7.9%	41.3*	98.5*	270.3%
O=C(Nc1ccccc1N1CCOCC1)c1cc(Br)c(Br)s1	32.1%	7.2%	-3.4	-2.7	83.0%
Cc1ccc(Nc2nc(C)cc(C)c2C(N)=O)c(C)c1	0.0%	1.6%	3.6	-6.6	17.0%
Cc1ccc(S(=O)(=O)Nc2cccc(C(=O)N3CCC(C(N)=O)CC3)c2)cc1	-6.2%	nt	nt	nt	-10.6%
O=C(O)C1CCCCC1C(=O)N1CC=C(c2ccccc2)CC1 (configuration not stated)	-9.2%	-5.0%	27.4*	53.4*	-21.3%
CCO[C@@H]1OC(C(=O)NCc2nc3ccccc3[nH]2)=C[C@H](c2csc3ccccc23)[C@H]1CCCO	13.1µM*	6.1%	1.0	-6.4	?
SMILES	Pf growth 96h	LmPK inh	Cycloheximide cs	Shiga inhibitor	Pf growth 48h
O=C1NC(=Nc2ccccc2)c2c1cccc2[N+](=O)[O-]	-98.4%	2.7%	18.8*	20.9	?
O=C(O)/C=C/c1ccc(S(=O)(=O)N2CCN(CCN3C(=O)C4C5C=CC(C5)C4C3=O)CC2)cc1 (configuration not stated)	1.85µM*	-1.8%	-4.2	-3.7	?
CCN(CC)CCN(C(=O)c1ccc2ccccc2c1)c1nc2cc3c(cc2s1)OCO3	?	2.4%	-2.6	-6.6	?
Cc1cc(OC(F)F)ccc1NC(=O)Nc1ccc2c(c1)OCO2	?	-2.5%	-1.6	14.9	10.9%
CCO[C@H]1OC(C(=O)NCc2nc3ccccc3[nH]2)=C[C@@H](c2csc3ccccc23)[C@@H]1CCCO	10.4µM*	11.1%	-2.5	2.9	10.4µM*
OCc1cc(C(O)CNCCCCCCOCCCCc2ccccc2)ccc1O (configuration not stated)	12µM*	-6.8%	0.5	1.5	13.1µM*
Cn1nc(-c2ccccc2)cc1NS(=O)(=O)c1ccc(C#N)cc1	-1.7%	1.9%	-3.1	5.8	1.9%
O=[N+]([O-])c1ccc(-c2c[nH]c(=S)[nH]2)cc1	3.2%	2.2%	14.7	17.8	0.0%
Cc1cnc(C(=O)O)cn1	-7.4%	nt	nt	nt	0.7%
CCOC(=O)c1cc2c(C)n(-c3ccc(OCC)cc3)c(C)c2ccc1=O	4.15µM*	6.0%	16.0*	43.2	?
Cc1ccc(C)c(N2CCN(C(=S)Nc3ccc4nc(N5CCN(C)CC5)cc(C)c4c3)CC2)c1	27.1%	-1.9%	-1.6	1.3	10.4µM*
O=C(COC(=O)C1CCC1)c1c[nH]c2ccccc12	-14.2%	nt	nt	nt	-6.2%
COCCNC(=O)/C(C#N)=C/c1ccc(C)o1	22.2%	5.0%	8.1	9.5	113.7%
O=C(O)c1cc(S(=O)(=O)N2CC3CC3C2C(=O)O)c(Cl)cc1Cl (configuration not stated)	30.9%	0.2%	-2.9	28.6	-11.4%
C=CCn1c(SCc2cc(=O)n3ccsc3n2)nc2ccccc2c1=O	14.4%	-0.2%	-0.3	-16.5	3.0%
CN(C)CCCN(C(=O)C1COc2ccccc2O1)c1nc2cc3c(cc2s1)OCO3 (configuration not stated)	63.4%	-2.5%	-1.9	1.9	16.8%
CC1(C)C=C2C(=NN(c3ccccc3)C(N)=C2C#N)CO1	?	-4.7%	-2.3	-8.1	-4.4%
Cc1ccc(C)c2nc3sc(C(=O)O)cc3cc12	47.2%	?	-1.8	-6.1	40.8%
COc1ccc2oc(-c3ccccc3)c(C(N)=O)c2c1	29.0%	0.7%	27.6*	33.8	29.9%
COc1ccc(S(=O)(=O)N2Cc3ccccc3CC2C(=O)Nc2nccs2)cc1OC (configuration not stated)	nt	4.2%	43.3*	91.6*	26.0%
CCCCNC(=S)NNC(=O)c1cc(-c2ccncc2)nc2ccccc12	28.3%	7.0%	19.0*	24.1	-3.4%
Cc1cccc(NP(C)(=O)c2nc3c(s2)CCCC3)c1 (configuration not stated)	46.0%	3.1%	25.1*	37.3*	0.0%
c1ccc2c(c1)Nc1cc3ccccc3cc1S2	1.85µM*	3.5%	26.0*	46.7*	-20.9%
